# hcDAF12 agonist = H. contortus DAF-12 activation, primary screen; HEK293 hcDAF-12 lit1-tk-luc reporter, luminescence; 0% DMSO, 100% Δ7-dafachronic acid; activation, % at 6.8 µM; 370,000 compounds, 1.4% hits;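 active = activation above the mean of all tested compounds plus 3 SD, cut at about 5.5% in these data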
# hgDAF12 agonist = hgDAF-12 agonism, primary luciferase screen. 370,000 compounds, 1.8% hits. AID 687014. HEK293 GAL4-hgDAF12 UAS-luciferase reporter, agonist luminescence; normalized to butyrate control. activation, % at 6.8 µM;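 active = activation above a cutoff set at the mean of all screened compounds plus 3 SD, cut at about 10% in these data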
# SMARCA2 act = increases SMARCA2 function in MMTV reporter cells; MG213 cells, MMTV-luciferase reporter, dexamethasone, overnight; activation, % at 9.1 µM; 370,000 compounds, 1% hits; AID 652017; in the data active = activation above about 7.8%
# DAX1 inh-1 = inhibitors of human orphan nuclear receptor DAX1 (NR0B1); HEK293 Gal4-DAX1 luciferase reporter, luminescence; inhibition, % at 6.75 µM; 340,000 compounds, 0.99% hits;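 active = inhibition above the mean over all tested compounds plus 3 SD, cut at about 4.2% in these data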;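 also: inhibition shows as a rise in luminescence from relieved DAX1 repression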
# Target sequence (P51843 207-470 limits assumed): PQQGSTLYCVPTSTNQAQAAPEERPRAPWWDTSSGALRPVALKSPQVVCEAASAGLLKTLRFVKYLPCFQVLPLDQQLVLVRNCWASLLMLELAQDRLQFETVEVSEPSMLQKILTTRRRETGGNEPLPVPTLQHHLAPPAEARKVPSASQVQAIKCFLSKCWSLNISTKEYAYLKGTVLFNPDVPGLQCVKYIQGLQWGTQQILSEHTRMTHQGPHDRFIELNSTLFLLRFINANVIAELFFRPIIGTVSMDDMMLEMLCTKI
# DAX1 inh-2 = blocks DAX1 repression of SF-1 activated StAR promoter. inhibition, % at 6.8 µM. 370,000 compounds, 1.1% hits. HEK293T StAR-luciferase reporter, SF-1/DAX-1 repression relief. AID 652010;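 active = inhibition above the mean over all tested compounds plus 3 SD, cut at about 3.6% in these data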;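 also: higher inhibition means more luminescence from relief of DAX-1 repression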
# ssDAF-12 act = activates DAF-12 receptor from parasite S. stercoralis | HEK293 ssDAF-12/GRIP1 lit1-tk-luc reporter, luminescence; % of 3 µM dafachronic acid response | activation, % at 6.8 µM | 370,000 compounds, 1% hits;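 active = activation above the mean over all tested compounds plus 3 SD, cut at about 0.9% in these data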
# SMARCA2 conf = confirmation of SMARCA2 (BRM) function activators; shares compounds with SMARCA2 act; MG213 cells, MMTV-luciferase with dexamethasone, luminescence, overnight; MG213 cells expressing E1A, Rb sequestered; DMSO wells 0%, reference activator 100%; activation, % at 9.1 µM; 3,500 compounds, 30% hits;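 active = activation above its plate's cutoff, the mean activation of tested wells plus 3 SD, cut at about 7.9% in these data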
# VP16 Luc act = activates GAL4-VP16 luciferase, flagging SMARCA2 activator hits; shares compounds with SMARCA2 act; HEK293 GAL4-VP16 pG5luc reporter, luciferase luminescence; scaled: DMSO wells 0%, SAHA wells 100%; activation, % at 9.1 µM; 3,500 compounds, 41% hits; AID 686939;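 active = activation above the solvent-only control well mean plus 3 SD, averaged across control plates, cut at about 5.2% in these data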
# Numbers stand for hits; i = inactive; nt = no result shown. Only some compounds are listed: those with a hit (about 4.8% of all), similar ones and a draw of the others.
SMILES,hcDAF12 agonist,hgDAF12 agonist,SMARCA2 act,DAX1 inh-1,DAX1 inh-2,ssDAF-12 act,SMARCA2 conf,VP16 Luc act
Cc1c(Cl)cccc1NC(CC(=O)c1ccccc1)C(=O)OCC(=O)c1cccs1 (configuration not stated),i,i,i,i,i,i,nt,nt
O=C(N/N=C/c1cccnc1)c1ccco1,i,i,10,i,i,i,i,i
COc1cccc(C(=O)Nc2ccc(F)c(F)c2F)c1,i,i,9.0,i,i,i,i,7.9
Cc1nn(CC(=O)Nc2ccc(C(C)C)cc2)c(C)c1[N+](=O)[O-],i,i,i,i,i,i,nt,nt
O=C(NC1CCCCC1)c1n[nH]c2c1CC(c1ccccc1)CC2 (configuration not stated),i,i,8.0,i,i,i,i,12
NC(=S)NN=C(c1ccccc1)c1ccccc1,i,i,i,i,i,i,nt,nt
O=C(NCc1cccs1)C1CC(c2ccccc2O)=NO1 (configuration not stated),i,i,i,i,i,i,nt,nt
Clc1ccc2nc(CSc3nnc(-c4c[nH]c5ccccc45)o3)cn2c1,i,i,i,i,i,i,nt,nt
Cc1ccc(-c2nn3c(C)nnc3s2)cc1NC(=O)c1cccs1,i,i,i,i,i,i,nt,nt
CS(=O)(=O)N(CC(=O)Nc1ccccc1C(=O)N1CCCC1)c1cccc([N+](=O)[O-])c1,i,i,i,i,i,i,nt,nt
CCOC1=C2[C@@H](CN(S(=O)(=O)c3ccc(C)cc3)[C@H]2c2cccc3ccccc23)[C@H]2C(=O)N(C3CCCCC3)C(=O)[C@H]2C1,i,i,10.1,nt,i,i,i,i
CCOc1ccc(N2CC(C(=O)NCc3cccc(C)c3)CC2=O)cc1 (configuration not stated),i,i,i,i,i,i,nt,nt
COc1ccc(-c2cnc3c(NC=O)cc(-c4ccc(F)cc4)cn23)cc1OC,i,i,15,nt,i,i,14,6.3
COc1ccc(C)cc1-n1nnnc1SCC1CCCO1 (configuration not stated),i,i,i,i,i,i,nt,nt
CN(C)CCNc1ccc(-c2nn(C)c(=O)c3ccccc23)cc1[N+](=O)[O-],i,i,i,i,i,i,nt,nt
CCCC[C@H]1C2CC(OC(=O)Nc3ccccc3)C(C2)[C@H]2CCCCN21 (some centres not stated),i,i,i,nt,i,i,nt,nt
N#Cc1c(Nc2ccccc2C(F)(F)F)s[nH]c1=O,i,i,i,nt,i,i,nt,nt
CCOC(=O)c1c(C)[nH]c(C(=O)COC(=O)c2cnc(C)cn2)c1C,i,i,i,i,i,i,nt,nt
O=C(Oc1ccccc1Cl)c1ccc(-n2cncn2)nc1,i,i,8.2,i,i,i,i,i
O=C(c1cccc(C(F)(F)F)c1)C1CCCN(C(=O)C2CCOCC2)C1 (configuration not stated),i,i,i,i,i,i,nt,nt
CC(CN(C)C)CN1c2ccccc2CCc2ccccc21 (configuration not stated),i,i,8.2,i,i,i,i,i
COc1ccc(C(=O)COC(=O)c2cccs2)cc1,i,11,11,i,3.7,i,i,10
Fc1ccc(-c2csc(N3CCC(c4ccccc4)C3)n2)cc1 (configuration not stated),i,i,i,i,i,i,nt,nt
COc1ccc(-c2cn3c(C)c(C(=O)N4CCc5ccccc5C4)sc3n2)cc1,nt,nt,nt,i,nt,nt,nt,nt
CSc1ccc(OC2(C)CCN(Cc3cc4ccccc4o3)C2)cc1 (configuration not stated),i,i,i,nt,i,i,nt,nt
SMILES,hcDAF12 agonist,hgDAF12 agonist,SMARCA2 act,DAX1 inh-1,DAX1 inh-2,ssDAF-12 act,SMARCA2 conf,VP16 Luc act
CC(C)(C)c1ccccc1NC(=O)COC(=O)CN1C(=O)NC2(CCCC2)C1=O,i,i,i,i,i,i,nt,nt
Cc1cc(Cl)c2oc(C(=O)N3CCN(c4cccc(C)n4)CC3)c(C)c2c1,i,i,11,i,i,i,i,15
O=C(Nc1cc2c(cc1Br)OCCO2)c1cccs1,i,i,10,i,i,i,i,9.0
COc1cccc(C(=O)N/N=C/C(Br)=C/c2ccccc2)c1,i,i,12,i,i,i,i,i
CCOc1ccc(C2C3=C(Nc4nc(N)[nH]c(=O)c42)c2ccccc2C3=O)cc1 (configuration not stated),i,i,13.7,i,i,i,i,i
O=C(Nc1nc2ncccn2c1-c1ccc(F)cc1)C1CC1,i,i,8.7,nt,i,i,i,i
COc1cccc(-n2c(CN3CCN(Cc4ccccc4)CC3)nc3ccc([N+](=O)[O-])cc3c2=O)c1,i,i,12,nt,i,i,i,i
COc1ccc(OCc2nnc(SCC(=O)NC3CC3)n2C)cc1,i,i,i,i,i,i,nt,nt
COc1cccc2c1nc(C)c1cc(C)oc12,i,i,i,i,i,i,nt,nt
CN(C)c1ccc(/C=C/C(=O)c2ccc3c(c2)OCO3)cc1,i,i,8.0,i,i,i,i,i
COc1ccc(C2=NN(S(=O)(=O)c3ccccc3)C(c3ccccc3)C2)cc1 (configuration not stated),i,i,i,i,i,i,nt,nt
CCS(=O)(=O)c1nc(S(=O)(=O)c2ccc(Cl)cc2)c(NCc2ccccn2)s1,i,i,i,i,i,i,nt,nt
C/C(=N\NC(=O)c1ccc(CN(C)S(=O)(=O)c2ccc(C)cc2)cc1)c1ccc(OC(F)F)cc1,i,i,i,i,i,i,nt,nt
CC1(C(=O)Nc2nc3ccccc3s2)CC1(Br)Br (configuration not stated),i,i,9.0,i,i,i,i,5.2
CCc1c(C)nc2cc(-c3ccc(OC)cc3)[nH]n2c1=O,i,i,8.9,i,i,i,11,11
O=C(Nc1cc2c(oc1=O)CCCC2=O)c1ccc(Cl)cc1,i,i,9.4,i,i,i,i,i
CCOc1ccccc1-n1cnc(C#N)c1N,i,i,i,i,i,i,nt,nt
Cc1ccc(CNS(=O)(=O)c2c(C)[nH]c(C)c2C(=O)N2CCCCC2)cc1,i,i,i,i,i,i,nt,nt
Cc1cc(C)nc(NC(=O)/C=C/c2cccs2)c1,i,i,8.8,i,i,i,i,9.9
CS(=O)(=O)Nc1cccc(-c2cc(NC=O)c3ncc(-c4ccc(F)c(Cl)c4)n3c2)c1,i,i,9.1,nt,i,i,i,i
Cc1cc(C)cc(NC(=O)N2CCCC2C(=O)NCc2ccco2)c1 (configuration not stated),i,i,i,i,i,i,nt,nt
Cc1cc(N2CCOCC2)nc2ccc(NC(=O)CCC(=O)N3CCN(c4ccccc4)CC3)cc12,i,i,8.2,i,i,i,i,5.4
O=C(Nc1ccccc1Cl)c1ccn[nH]1,i,i,8.2,i,i,i,i,i
Cc1ccc(CNC(=O)C2CCC(=O)N(C3CCCC3)C2)c(F)c1F (configuration not stated),i,i,9.7,i,i,i,i,i
N/C(=N\OC(=O)c1cccc(Br)c1)c1ccncc1,i,i,8.0,i,i,i,i,7.4
